Reference: PubChem BioAssay
Active and inactive are the calls of the source.

Experiments:
[1] = test system: Plasmodium falciparum Sir2 (PF13_0152, Sir2A); assay: Plasmodium falciparum Sir2A binding compounds – biochemical, small-molecule microarray, 635 nm fluorescence, primary screen (AID 1098); conditions: fluorescence 635 nm, higher = more signal;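 note: score merges spot fluorescence intensity with its signal-to-noise ratio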
[2] = probe aDKK1 binding to arrayed compounds – biochemical, biotinylated probe, 635/667 nm fluorescence, primary screen (AID 1099); conditions: small-molecule microarray, higher = more signal;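 note: score merges 667nm spot fluorescence with signal to noise across triplicate slides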
[3] = probe aCHRDL2 binding to arrayed compounds – biochemical, biotinylated probe, 635/667 nm fluorescence, primary screen (AID 1100); conditions: small-molecule microarray, higher = more signal
[4] = change in splice reporter luminescence, either direction, cell-based, HEK293, spliceosome inhibition project, primary screen (AID 1101); conditions: HEK293 splicing luciferase reporter, 24 h, higher = more signal, called active from +8 up or from −8 down;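 note: HEK293 cells carrying a splicing-competent luciferase reporter gene; test concentration not given here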
[5] = target: Fibroblast growth factor 10 (Homo sapiens) (UniProt O15520); assay: compounds binding fibroblast growth factor 10 – biochemical, small-molecule microarray, 635 nm fluorescence, primary screen (AID 1102); conditions: FGF10 binding, fluorescence 635 nm, higher = more signal
Sequence of Fibroblast growth factor 10 (Homo sapiens) (O15520 whole entry, looked up): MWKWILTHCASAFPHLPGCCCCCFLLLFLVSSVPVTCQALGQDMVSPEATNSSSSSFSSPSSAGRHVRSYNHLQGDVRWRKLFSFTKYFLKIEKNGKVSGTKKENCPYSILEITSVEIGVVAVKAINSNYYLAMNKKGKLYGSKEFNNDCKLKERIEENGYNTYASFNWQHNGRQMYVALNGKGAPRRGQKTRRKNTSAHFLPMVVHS

[6] = test system: glycogen synthase kinase-3 (GSK3A per assay name; protocol says GSK3B); assay: compounds binding glycogen synthase kinase-3 – biochemical, small-molecule microarray, 635 nm fluorescence, GSK3A, primary screen (AID 1103); conditions: fluorescence 635 nm, higher = more signal; note: the record names both GSK3A and GSK3B
[7] = target: Epidermal growth factor receptor (Homo sapiens) (UniProt P00533); assay: compounds binding epidermal growth factor receptor – biochemical, small-molecule microarray, 635 nm fluorescence, primary screen (AID 1104); conditions: EGFR binding, higher = more signal;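 note: score merges 667 nm emission intensity with spot signal to noise over triplicate slides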
Sequence of Epidermal growth factor receptor (Homo sapiens) (P00533 whole entry, looked up): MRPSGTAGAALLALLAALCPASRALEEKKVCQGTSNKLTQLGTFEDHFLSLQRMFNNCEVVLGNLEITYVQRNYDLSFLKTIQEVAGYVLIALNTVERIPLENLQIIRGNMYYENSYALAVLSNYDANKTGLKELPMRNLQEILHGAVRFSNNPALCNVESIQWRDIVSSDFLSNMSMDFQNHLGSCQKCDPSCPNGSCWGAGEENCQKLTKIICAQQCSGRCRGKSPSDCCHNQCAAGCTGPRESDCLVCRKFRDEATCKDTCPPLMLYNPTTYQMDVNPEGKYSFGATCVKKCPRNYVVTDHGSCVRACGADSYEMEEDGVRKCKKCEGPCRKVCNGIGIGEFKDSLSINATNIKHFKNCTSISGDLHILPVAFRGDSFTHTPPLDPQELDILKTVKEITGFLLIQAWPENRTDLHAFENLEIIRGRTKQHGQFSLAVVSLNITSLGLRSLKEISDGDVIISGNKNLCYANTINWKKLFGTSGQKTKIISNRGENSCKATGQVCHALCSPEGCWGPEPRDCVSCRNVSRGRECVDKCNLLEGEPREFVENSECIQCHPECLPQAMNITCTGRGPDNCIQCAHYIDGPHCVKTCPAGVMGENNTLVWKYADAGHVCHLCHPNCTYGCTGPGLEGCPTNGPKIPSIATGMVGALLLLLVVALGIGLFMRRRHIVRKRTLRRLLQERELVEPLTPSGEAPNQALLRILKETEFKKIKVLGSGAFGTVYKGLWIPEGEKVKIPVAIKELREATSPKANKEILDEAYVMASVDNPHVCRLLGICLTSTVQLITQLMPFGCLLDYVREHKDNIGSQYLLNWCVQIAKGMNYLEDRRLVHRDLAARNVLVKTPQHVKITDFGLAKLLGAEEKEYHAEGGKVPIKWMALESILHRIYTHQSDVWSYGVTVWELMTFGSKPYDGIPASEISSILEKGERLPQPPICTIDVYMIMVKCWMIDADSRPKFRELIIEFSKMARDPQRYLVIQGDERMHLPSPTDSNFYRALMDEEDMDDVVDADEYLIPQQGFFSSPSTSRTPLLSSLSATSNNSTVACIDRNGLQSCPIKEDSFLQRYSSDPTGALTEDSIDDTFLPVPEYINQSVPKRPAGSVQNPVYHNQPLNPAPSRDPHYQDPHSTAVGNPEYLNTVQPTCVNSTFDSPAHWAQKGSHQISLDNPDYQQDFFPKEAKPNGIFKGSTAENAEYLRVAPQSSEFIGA

[8] = target: Follistatin-related protein 3 (Homo sapiens) (UniProt O95633); assay: compounds binding follistatin-related protein 3 – biochemical, small-molecule microarray, 635 nm fluorescence, primary screen (AID 1105); conditions: FSTL3 binding, higher = more signal;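 note: score merges emission near 667 nm and signal to noise per printed spot across three slides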
Sequence of Follistatin-related protein 3 (Homo sapiens) (O95633 whole entry, looked up): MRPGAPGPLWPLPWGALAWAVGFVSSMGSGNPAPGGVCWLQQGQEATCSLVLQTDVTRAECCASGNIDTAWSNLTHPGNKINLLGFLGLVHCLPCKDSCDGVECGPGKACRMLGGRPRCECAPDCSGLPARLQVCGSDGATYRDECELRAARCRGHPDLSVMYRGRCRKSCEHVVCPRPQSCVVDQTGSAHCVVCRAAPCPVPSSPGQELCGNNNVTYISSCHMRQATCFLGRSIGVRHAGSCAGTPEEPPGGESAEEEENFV

[9] = target: Dickkopf-related protein 1 (Homo sapiens) (UniProt O94907); assay: small molecules binding DKK1 protein – biochemical, small-molecule microarray, 635 nm fluorescence scan, primary screen (AID 1106); conditions: higher = more signal;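 note: score merges emission near 667 nm with signal to noise over three replicate slides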
Sequence of Dickkopf-related protein 1 (Homo sapiens) (O94907 whole entry, looked up): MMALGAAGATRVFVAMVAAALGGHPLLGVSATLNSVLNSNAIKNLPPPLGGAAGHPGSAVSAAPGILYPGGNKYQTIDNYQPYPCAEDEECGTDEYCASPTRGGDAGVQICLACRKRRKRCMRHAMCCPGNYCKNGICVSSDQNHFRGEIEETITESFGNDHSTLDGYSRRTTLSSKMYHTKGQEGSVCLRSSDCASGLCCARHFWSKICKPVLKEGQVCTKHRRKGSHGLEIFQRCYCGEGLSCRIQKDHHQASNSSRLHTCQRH

[10] = test system: Inhibin beta A chain (activin A); assay: small molecules binding activin A – biochemical, small-molecule microarray, 635 nm fluorescence scan, primary screen (AID 1107); conditions: INHBA, higher = more signal;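 note: mouse activin A protein probed at 4.33 µg/mL on printed slides; score merges bound-protein fluorescence near 667 nm with spot signal-to-noise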
[11] = test system: Human papillomavirus type 1a protein E7 (residues 44-93); assay: small molecules binding HPV E7 44-93 – biochemical, small-molecule microarray, residues 44-93, 635 nm fluorescence, primary screen (AID 1108); conditions: fluorescence 635 nm, higher = more signal;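 note: E7 fragment applied at 1 µg/mL in TBST for 1 h at 4 C; score combines spot fluorescence with its signal to noise ratio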
[12] = hepatitis C replication reporter changes, two-sided – Huh7 cells, luciferase reporter, HCV replication inhibitor project, primary screen (AID 1109); conditions: Huh7 HCV replicon luciferase reporter, 48 h; higher = more signal;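 note: huh7 hepatoma cells harbouring a luciferase neomycin HCV replicon reporter; luciferase luminescence as measure of HCV replicon replication; test concentration not given here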
[13] = target: Left-right determination factor 2 (Homo sapiens) (UniProt O00292); assay: small molecules binding LEFTY2 protein – biochemical, small-molecule microarray, 635 nm fluorescence scan, primary screen (AID 1110); conditions: higher = more signal
Sequence of Left-right determination factor 2 (Homo sapiens) (O00292 whole entry, looked up): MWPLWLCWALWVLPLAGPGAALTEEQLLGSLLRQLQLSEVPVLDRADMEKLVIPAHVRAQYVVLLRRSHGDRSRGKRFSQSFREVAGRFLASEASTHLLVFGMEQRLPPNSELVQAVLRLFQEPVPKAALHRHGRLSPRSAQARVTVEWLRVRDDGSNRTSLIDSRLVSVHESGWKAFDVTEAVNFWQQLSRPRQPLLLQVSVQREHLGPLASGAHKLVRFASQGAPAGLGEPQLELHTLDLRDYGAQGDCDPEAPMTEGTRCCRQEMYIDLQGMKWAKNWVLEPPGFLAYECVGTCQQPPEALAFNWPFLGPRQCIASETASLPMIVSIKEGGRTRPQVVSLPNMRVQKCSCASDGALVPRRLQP

[14] = target: Calmodulin-1 (Homo sapiens) (UniProt P0DP23); assay: small molecules binding calmodulin-1 with EGTA – biochemical, small-molecule microarray, Cy5-labelled CALM1, profiling panel (AID 1111); conditions: Cy5-CALM1 binding fluorescence, higher = more signal;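 note: labelled calmodulin applied in Tris saline Tween buffer holding calcium plus EGTA and DTT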
[15] = target: Calmodulin-1 (Homo sapiens) (UniProt P0DP23); assay: small molecules binding Ca-loaded calmodulin-1 – biochemical, small-molecule microarray, Cy5-labelled CALM1, plus calcium, artefact control for SMM control-protein annotation, profiling panel (AID 1112); conditions: Cy5-CALM1 binding fluorescence, higher = more signal;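 note: score merges spot fluorescence with signal to noise from triplicate slides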
[16] = probe aWnt5a binding to arrayed compounds – biochemical, biotinylated probe, 635/667 nm fluorescence, primary screen (AID 1113); conditions: small-molecule microarray, higher = more signal;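 note: score merges 667 nm fluorescence intensity with signal-to-noise per printed feature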
[17] = probe aShh binding to arrayed compounds – biochemical, biotinylated probe, 635/667 nm fluorescence, primary screen (AID 1114); conditions: small-molecule microarray, higher = more signal;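 note: probe is biotin-labelled aShh protein from a stem cell growth factor screen; measures binding of labelled protein to compounds printed on the slide; score merges feature fluorescence at 667 nm with signal-to-noise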
[18] = probe aNog binding to arrayed compounds – biochemical, biotinylated probe, 635/667 nm fluorescence, primary screen (AID 1115); conditions: small-molecule microarray, higher = more signal;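 note: probe is biotinylated aNog protein used at 0.15 µg/mL for 1 h at 4 C; z-score combines 667 nm fluorescence of each spot with its signal to noise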
[19] = target: Torsin-1A-interacting protein 1 (Homo sapiens) (UniProt Q5JTV8); assay: compound microarray binding of lysate hLAP1 – cell lysate, small-molecule microarray, COS7 lysate, 635/667 nm fluorescence, primary screen (AID 1116); conditions: 635 nm fluorescence, higher = more signal
Sequence of Torsin-1A-interacting protein 1 (Homo sapiens) (Q5JTV8 whole entry, looked up): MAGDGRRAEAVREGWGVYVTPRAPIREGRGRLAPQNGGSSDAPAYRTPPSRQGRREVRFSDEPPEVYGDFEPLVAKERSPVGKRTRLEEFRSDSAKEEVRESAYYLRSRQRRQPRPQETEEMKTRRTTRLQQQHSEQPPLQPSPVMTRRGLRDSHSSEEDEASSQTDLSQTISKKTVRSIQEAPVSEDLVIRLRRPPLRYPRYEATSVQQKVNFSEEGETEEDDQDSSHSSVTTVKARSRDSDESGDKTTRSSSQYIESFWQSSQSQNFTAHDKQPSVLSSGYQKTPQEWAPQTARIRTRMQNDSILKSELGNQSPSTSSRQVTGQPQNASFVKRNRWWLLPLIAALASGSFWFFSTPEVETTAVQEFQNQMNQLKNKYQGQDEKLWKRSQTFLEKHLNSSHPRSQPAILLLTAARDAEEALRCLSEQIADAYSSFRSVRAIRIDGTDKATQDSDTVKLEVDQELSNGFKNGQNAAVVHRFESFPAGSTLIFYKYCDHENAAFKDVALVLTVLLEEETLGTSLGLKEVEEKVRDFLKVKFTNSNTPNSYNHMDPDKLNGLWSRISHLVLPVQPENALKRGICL

[20] = target: Alpha-bungarotoxin (Bungarus multicinctus) (UniProt P60615); assay: compounds binding labelled alpha-BTX control protein – biochemical, small-molecule microarray, Alexa647 label, 635/667 nm fluorescence, artefact control for SMM control protein annotation, profiling panel (AID 1117); conditions: alpha-BTX-A647 binding fluorescence, higher = more signal
Sequence of Alpha-bungarotoxin (Bungarus multicinctus) (P60615 whole entry, looked up): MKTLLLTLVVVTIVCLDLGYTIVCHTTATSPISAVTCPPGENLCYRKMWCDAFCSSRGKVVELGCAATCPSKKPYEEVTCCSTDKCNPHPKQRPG

| SMILES | composite z-score [1] | composite z-score [2] | composite z-score [3] | z-score [4] | composite z-score [5] | composite z-score [6] | composite z-score [7] | composite z-score [8] | composite z-score [9] | composite z-score [10] | composite z-score [11] | z-score [12] | composite z-score [13] | composite z-score [14] | composite z-score [15] | composite z-score [16] | composite z-score [17] | composite z-score [18] | composite z-score [19] | composite z-score [20] |
| --- | --- | --- | --- | --- | --- | --- | --- | --- | --- | --- | --- | --- | --- | --- | --- | --- | --- | --- | --- | --- |
| C=C(C(=O)CC[C@@H](OC(=O)c1cccnc1)c1ccccc1OCCO)C(C)C | 0.0757 | -0.181 | 0.0623 | 1.34 (inactive) | 0.969 | 0.342 | 0.029 | 0.401 | 0.063 | 1.34 | -0.139 | -2.35 | 0.373 | -0.948 | -0.895 | -0.0643 | -0.0977 | -0.247 | 1.85 | 0.593 |
| O=C1N(Cc2ccccc2)c2ccccc2[C@@H]2OC(c3ccc(OCCCO)cc3)=N[C@]12CCS(=O)(=O)c1ccccc1 | 0.833 | 0.562 | 0.78 | 1.2 (inactive) | 0.17 | 0.251 | -0.24 | 0.0891 | 0.0435 | 1.07 | 1.38 | -1.38 | 0.274 | 1.61 | 0.246 | 0.0279 | -0.0575 | -0.807 | 0.655 | 1.48 |
| COCCOC(=O)N1C(=O)[C@@]2(c3cc(C#CCNC(N)=O)ccc31)[C@H](C(=O)N1CCN(c3ncccn3)CC1)[C@H]1C(=O)O[C@H](c3ccccc3)[C@H](c3ccccc3)N1[C@@H]2c1ccc(OCCO)cc1 | 1.08 | 0.223 | 0.329 | -0.729 (inactive) | 1.01 | -0.0506 | 0.498 | 1.37 | 0.204 | 0.63 | 1.01 | -0.801 | 0.188 | 0.392 | 0.0615 | 0.0031 | -0.315 | 0.196 | 0.0481 | 1.82 |
| CCOC(=O)C[C@H]1[C@H](OC(=O)c2ccc(C(=O)c3ccccc3)cc2)[C@@H](NC(=O)c2ccccc2)c2cc(OCCCO)ccc2N1C(=O)Cc1ccc(OC)cc1 | -0.0032 | 0.234 | 0.586 | 0.0989 (inactive) | 0.131 | 0.0916 | 0.285 | 0.0514 | -0.0269 | 0.811 | 0.525 | -0.283 | 0.366 | 0.0941 | -0.222 | -0.107 | -0.195 | -0.205 | 0.738 | 0.178 |
| CC(C)=CCCC(C)=CC(O)C1C=CC2C(=O)N(C)C(=O)C2N1Nc1ccccc1 (stereo not given) | 0.854 | 0.473 | 0.55 | 3.04 (inactive) | 0.914 | 1.31 | 1.52 | 1.47 | 0.893 | 1.07 | 1.45 | -2.28 | 0.457 | 1.99 | 0.73 | 0.0597 | -0.0362 | 1.3 | 0.524 | 2.04 |
